# Measured values taken from PubChem BioAssay (NCI).
# About 83,000 compounds went through this panel and 20% of them were active in at least one assay; those are over-represented in the sample as a whole.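 Growth was measured after 48 h exposure to one concentration of compound in 96-well plates. Values under 10 count as active.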 Values without a mark were called inactive. The source made the active and inactive calls.
# System: IGROV1 ovarian
# Experiment: NCI-60 one-dose screen, 48 h (100 = growth as untreated, 0 = no growth, -100 = all killed)
# Conditions: 10 µM unless noted
# Experimental: Growth inhibition of the IGROV1 human tumor cell line is measured as a screen for anti-cancer activity. Cells are grown in 96 well plates and exposed to the test compound for 48 hours. Compounds are tested at a single concentration, which is 10^-5 M for most compounds. The reported endpoint is percent growth (GI% or GIPRCNT), where numbers from 0 - 100% represent growth inhibition, and numbers from -100% - 0 represent cell death. For example, a value of 40 represents 60% growth inhibition. A value of 0 means no net growth occurred over the course of the experiment. A value of -40 indicates 40% of cells at the beginning of the experiment died by the end of the experiment. A value of -100 means all cells are dead at the end of the experiment.
# NCI-60 Human Tumor Cell Lines Screen was performed using the standard one-dose NCI protocol, which is described in more detail at https://dtp.cancer.gov/discovery_development/nci-60/default.htm.
# Compounds with GIPRCNT values below 10 were considered active. Activity score was based on GIPRCNT using the following formula: […]
# Score is 0 for GIPRCNT values of 100 or above, 50 for GIPRCNT values of 0, and 100 for GIPRCNT values of -100.
row,SMILES,growth
1,CC(C)c1ccc(COCc2cc(CN3CCCC3)c(O)c3ncccc23)cc1,9.42% (active)
2,COc1ccc2c3c([nH]c2c1)C(=O)c1nc(C)ccc1C3=O,28.8%
3,COC(=O)c1cc(-c2ccc(S(C)(=O)=O)cc2)[nH]c1N/N=C/c1c(Cl)cccc1Cl,-43.6% (active)
4,CNc1nc(S(=O)c2ccc(C#N)cc2)nc2ccccc12 (stereo not given),86.3%
5,CC[C@]12C=CCN3CC[C@@]4(c5cc(NC(=O)CCC(=O)OCc6cn(Cc7ccc(F)cc7)nn6)c(OC)cc5N(C)[C@H]4[C@@](O)(C(=O)OC)[C@@H]1OC(C)=O)[C@@H]32,108%
6,CCO/C=N/C1=C(C#N)C(c2ccc(OC)cc2)c2sc3c(F)cccc3c2O1 (stereo not given),44.4%
7,CC(C)c1ccc(NC(=O)Nc2ccc(NC(=O)CCCC(=O)NOCc3ccccc3)cc2)cc1,91.5%
8,COc1ccc(C2=Nc3c/c(=C\c4c(O)[nH]c5ccc(Cl)cc45)ccc3=N2)cc1,75.3%
9,O=S(=O)(NCCNc1cc(-c2c(-c3cccc(O)c3)nc3sccn23)ccn1)c1ccc(C(F)(F)F)cc1,36.4%
10,Cc1nnc(-n2c(O)cc(=O)n(-c3ccccc3)c2=S)nc1/C=C/c1ccc(N(C)C)cc1,58.1%
11,O=C1c2cccnc2C(=O)c2c1c(C(=O)NCCCN1CCCCC1)c1ccccn21,-43.4% (active)
12,CCc1ccc(Oc2cn[nH]c2-c2ccc(OCCc3ccc(F)cc3)cc2O)cc1,97.3%
13,COc1cnc2c(c1)C(=O)c1c-2n(CCCNCCO)c(=O)c2ccncc12,15.6%
14,O=C(Cc1ccccc1)Nc1nc(O)c(/C=C2\C(=O)C=Cc3ccccc32)s1,102%
15,CCOC(=O)c1cc2c(=O)oc3ccccc3c2oc1=O,103%
16,O=C1NC(=O)c2c1c1c3ccccc3ccc1c1[nH]c3ccc(Br)cc3c21,14.4%
17,COc1cc(-c2cc(-c3ccc(N(C)C)cc3)nc(N3CCC(O)CC3)c2C#N)cc(OC)c1OC,7.25% (active)
18,COCCNC(=O)c1ccc(-c2nc3ccc4[nH]ncc4c3c3c2CCCC3)cc1,15.8%
19,Fc1ccc(Nc2nc3nonc3nc2Nc2ccc(I)cc2)cc1,23.2%
20,COc1cc(-n2cc(-c3cc(O)c(C/C=C(\C)CCC=C(C)C)c(O)c3)nn2)cc2c1O[C@]1(C)CC[C@@H](O)C(C)(C)[C@H]1C2,23.8%

row,SMILES,growth
1,Cn1cc(-c2nc(-c3c[nH]c4ccncc34)cs2)c2ccccc21,67.3%
2,CCc1ccc(C(=O)/C=C/C23c4ccccc4C(c4ccccc42)C2C(=O)NC(=O)C23)cc1 (stereo not given),0.604% (active)
3,Clc1ccc2c(c1)N(c1ncnc3ccc(-c4cnc5[nH]ncc5c4)cc13)CC2,0.128% (active)
4,O=S(=O)(Nc1ccc(Cl)cc1)c1ccc(-c2cnc(C3CC3)o2)cc1,33%
5,COCCn1cc(-c2nc(-c3cc4cccnc4n3CCOC)cs2)c2cc(OC)ccc21,30.8%
6,COc1ccc2c(O)c(/C=C3\N=Nc4ncccc43)oc2c1C[C@H]1CCNC[C@H]1F,2.29% (active)
7,CCCCNc1ccc(C#N)c(OCCN(CC)CC)c1,105%
8,COC(=O)c1c2c(c(C)[n+]([O-])c1C)C(=O)C(NCc1ccc(Cl)cc1)=CC2=O,61.2%
9,C=CCc1c2c(c(OC)c3ccoc13)C(=O)/C(=C/c1ccccc1OC)O2,54.8%
10,CC1=C(Nc2ccc(N3CCN(C)CC3)cc2)C(=O)c2cncnc2C1=O,1.56% (active)
11,C[C@]12CC[C@@H]3c4ccc(O)c([N+](=O)[O-])c4CC[C@H]3[C@@H]1CCC2=O,80.6%
12,C=C1C(=O)O[C@H]2[C@H]1CC/C(COC(=O)CCSCCC(=O)OC/C1=C/CC[C@@]3(C)O[C@H]3[C@H]3OC(=O)C(=C)[C@@H]3CC1)=C\CC[C@@]1(C)O[C@@H]21,-17.3% (active)
13,O=C(Cn1cc(CN2CCCCCC2)nn1)Nc1ccc2c(ccn2Cc2ccccc2)c1,94%
14,Nc1c(C(=O)Nc2ccccc2Cl)sc2nc3c(cc12)C(O)CCC3 (stereo not given),57.2%
15,N#CC1C=CN(CC(N)=O)c2ccc3cccnc3c21 (stereo not given),101%
16,CN1C(=O)/C(=C/c2cn(-c3ccccc3)nc2-c2ccccc2)SC1=S,107%
17,Cn1cccc1C(=O)C1C(c2cccc([N+](=O)[O-])c2)C2C3CCCCC3CN2C12C(=O)Nc1ccc(Cl)cc12 (stereo not given),8.94% (active)
18,Cn1cc(-c2nonc2-c2c[nH]c3ccc(Br)cc23)c2cc(Br)ccc21,59%
19,COC1=CC(c2ccc[nH]2)=N/C1=C\c1[nH]c(C)c(C(=O)OCc2ccccc2)c1C,-33.1% (active)
20,CN(C)CC(=O)Nc1ccc2ncnc(Nc3ccc(Oc4cccc(C(F)(F)F)c4)c(Cl)c3)c2c1,8.24% (active)
